HEK293 cAMP cs = counter-screen for TSHR agonists: cAMP increase in parental HEK293 | parental HEK293 CNG cAMP sensor, membrane potential fluorescence | Potency, µM (series often up to 57.1 µM), for inactives: at the highest dose activation, usual class: activators | hit rate 2.5% among 73,000; active = well fitted activation curve with a large enough effect; inconclusive = small, poorly fitted or top-dose-only effect; inactive = no such curve, though single readings can be large or run the other way; note: % of control where 0% means no effect; nearly all actives have a fitted effect of over 55% in size
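Counterscreen for endogenous-receptor signalling: CNG-channel HEK 293 cells report cAMP rise by membrane depolarization. After 60 min dye equilibration with 100 uM RO 20-1724, compounds incubated 30 min before bottom-read fluorescence at 590 nm.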
CRE Fsk mod = modulators of forskolin-stimulated CRE signaling in CHO cells; hit rate 2.5% among 71,000; Potency, µM (series often up to 38.2 µM), inactives show at the highest dose activity change, negative = inhibition, hits mostly activators; AID 662; CHO CRE-bla reporter (cAMP response element driving beta-lactamase), forskolin EC10, beta-lactamase ratio; active = well fitted activation curve with a large enough effect in the signal ratio, with a control signal flat, not every such curve was filed as active; inconclusive = small, poorly fitted or top-dose-only effect, or effect the other way, or a change in a side signal; the % refers to the signal ratio; note: % of control where 0% means no effect
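Beta-lactamase reporter under a cAMP responsive element in CHO cells; compounds tested in titration series against EC10 NKH 477, 3 h at 37 °C. Read-out: CCF4 FRET ratio 460nm/530nm (excitation 405nm) giving %Activity, fitted to AC50.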
IkB signaling = inhibitors of IkB signaling in ABC-DLBCL cells. Potency, µM (titrated, usually from 57.1 µM), for the others: at the highest dose IkBa stabilization activation. hit rate 0.04% among 110,000. ABC-DLBCL IkBa-CBG/CBR dual luciferase ratio, 4 h; response scale: scaled: untreated 0%, proteasome inhibitor 100%. AID 445; active = well fitted curve in the direction sought with a large enough effect in the signal ratio, not every such curve was filed as active; inconclusive = small, poorly fitted or top-dose-only effect, or a change in a side signal; the % refers to the signal ratio;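 note: the direction sought is a rising ratio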
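Curves were fitted separately to fusion (green), unfused (red) and ratio luminescence, then classed by r2, magnitude and activity. Cells: OCI-Ly3, 4 h compound plus doxycycline at 37C; 10 uM MG-132 defined full response.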
Hsp90 Hop PPI = changes Hsp90-Hop TPR2A binding signal, up or down; AlphaScreen TPR2A-His6 binding biotin-Hsp90 C-terminal peptide; Potency, µM (top dose mostly 57 µM), for the others: at the highest dose activity change, negative = inhibition; hit rate 0.44% among 71,000; active = well fitted curve in either direction with a large enough effect; inconclusive = small, poorly fitted or top-dose-only effect, or another doubt; note: % is set by controls: 0 for no effect and ±100 for the full control effect
TSHR agonist = TSH receptor (human) agonism. P16473. HEK293-CNG-TSHR cells (CNG channel as cAMP sensor), membrane potential dye, cAMP. Potency, µM (top dose mostly 57.1 µM), without a hit: at the highest dose activation, hits mostly activators. hit rate 0.48% among 73,000. AID 926; active = well fitted activation curve with a large enough effect in the main read-out, with a control signal flat, not every such curve was filed as active; inconclusive = small, poorly fitted or top-dose-only effect, or a change in a side signal; inactive = no such curve, though single readings can be large or run the other way; % of control where 0% means no effect;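 note: the control signal comes from parental cells without the receptor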
Target sequence (P16473 whole entry, looked up): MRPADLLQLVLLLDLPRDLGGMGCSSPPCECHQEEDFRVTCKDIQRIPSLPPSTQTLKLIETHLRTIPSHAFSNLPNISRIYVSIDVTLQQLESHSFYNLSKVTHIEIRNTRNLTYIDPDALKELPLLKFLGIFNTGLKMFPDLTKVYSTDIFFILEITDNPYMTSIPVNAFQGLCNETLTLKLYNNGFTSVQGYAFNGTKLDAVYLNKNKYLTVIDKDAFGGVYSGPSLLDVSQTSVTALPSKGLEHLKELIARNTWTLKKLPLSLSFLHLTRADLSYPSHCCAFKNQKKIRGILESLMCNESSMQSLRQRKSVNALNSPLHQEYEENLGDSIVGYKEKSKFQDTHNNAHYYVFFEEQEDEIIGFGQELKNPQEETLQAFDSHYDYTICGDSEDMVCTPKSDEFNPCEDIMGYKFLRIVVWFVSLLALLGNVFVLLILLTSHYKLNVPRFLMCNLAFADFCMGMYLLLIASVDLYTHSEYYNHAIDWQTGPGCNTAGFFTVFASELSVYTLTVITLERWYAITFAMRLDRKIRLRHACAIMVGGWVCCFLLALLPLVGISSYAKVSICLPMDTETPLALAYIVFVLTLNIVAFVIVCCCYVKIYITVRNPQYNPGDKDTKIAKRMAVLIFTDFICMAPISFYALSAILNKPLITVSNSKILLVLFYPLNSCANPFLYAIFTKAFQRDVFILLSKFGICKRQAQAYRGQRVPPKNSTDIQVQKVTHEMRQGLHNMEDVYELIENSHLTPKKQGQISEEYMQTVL
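cAMP rise detected as CNG-channel membrane depolarization by fluorescent dye (emission 590 nm), 30 min after compound, following 60 min dye loading containing 100 uM RO 20-1724 at room temperature. Cells: TSHR/CNG HEK 293, with parental CNG HEK 293 as control.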
* = called active by the depositor; ? = inconclusive; . = not tested or not shown; ! = a repeat was not active; [ ] = another dose, or the depositor's remark. An excerpt weighted towards active compounds, which were near 3.5% of everything screened. Potency is the fitted concentration of half-maximal effect.

SMILES | HEK293 cAMP cs | CRE Fsk mod | IkB signaling | Hsp90 Hop PPI | TSHR agonist
CCC(C(=O)NCc1ccco1)N(C(=O)CNS(=O)(=O)c1ccc(C)cc1)c1ccccc1OC (stereo not drawn) | 15.8µM* | -7.5% | -0.3% | -5.5% | ?
COC(=O)[C@@]1(Cc2ccc(OC)cc2)[C@H]2c3cc(C(=O)N4CCCC4)n(CCF)c3C[C@H]2CN1C(=O)c1ccccc1 | 20µM* | ? | . | -7.0% | ?
CNc1oc(Cc2cccc3ccccc23)nc1C#N | 1.0% | -14.6% | -1.6% | -11.5% | -8.0%
COc1ccc2c(c1)c(=O)oc1cc(OCC(=O)N3CCC(C)CC3)ccc12 | ? | ? | 0.6% | -4.9% | ?
CCCc1cc(-c2ccc(O)c(OCC)c2)c(C#N)c(N)n1 | ? | 2µM* | 3.1% | -1.8% | ?
COC(=O)[C@@]1(Cc2ccc(OC)cc2)[C@H]2c3cc(C(=O)N4CCCC4)n(Cc4ccc(OC)c(OC)c4)c3C[C@H]2CN1C(=O)c1ccccc1 | 5.01µM* | ? | . | -17.3% | ?
CCOC(=O)N1CCc2c(sc3c2c(=O)n(Cc2ccccc2)c(=O)n3CC(=O)Nc2ccc(C)cc2C)C1 | . | . | 2.3% | . | .
C[N+]1([C@H](CO)Cc2c[nH]c3ccccc23)Cc2ccccc2C1 | -1.7%[11.4 µM] | -17.8%[7.6 µM] | 0.4%[11.4 µM] | -0.2%[11 µM] | -0.3%[11.4 µM]
CC(=O)NC(CCS(C)(=O)=O)C(=O)Nc1cccc(C)c1 (stereo not drawn) | 3.16µM* | -3.8% | 1.9% | 0.1% | ?
CCC(c1nnnn1C1CCCC1)N(Cc1cccs1)Cc1cc2cc(C)ccc2[nH]c1=O (stereo not drawn) | 24.7% | 4.2% | ? | -4.4% | .
CN(O)/C=c1/ccc2c(n1)C(=O)C=CC=2 | -3.4% | 11.7% | 5.5% | 2µM* | 3.8%
CCOC(=O)c1cnc(-n2nc(C)cc2C)nc1NC | 8.8% | 2.6% | -2.1% | ? | 7.7%
CC(=O)N1CCN(c2ccccc2NC(=O)COc2ccc(Cl)cc2Cl)CC1 | 26.2% | ? | -1.6% | -9.4% | 27.8%
Cc1nn2c(=O)cc(CSc3nc4ccccc4[nH]3)nc2s1 | 12.4% | 3.98µM* | -1.6% | -2.8%[2.3 µM] | 9.3%
Cc1ccccc1C(=N)c1ccccc1Cc1cccc2ccccc12 | 12.1%[11.4 µM] | -3.0%[7.6 µM] | 1.4%[11.4 µM] | 11.4%[11 µM] | 5.9%[11.4 µM]
O=C(NC1CCCCCC1)C1CCN(C(=O)N2CCOc3ccc(Cl)cc32)CC1 | . | . | -3.1% | . | .
Cc1ccc(-n2ncc3c(NCCCn4ccnc4)ncnc32)c(C)c1 | 1.58µM* | -10.9% | -2.4% | -5.4% | ?
COc1cc2c(cc1OC)-c1cc(Nc3ccc4c(c3)OCCO4)nc(=O)n1CC2 | -10.6% | 2.51µM* | ? | -5.2% | .
CCC(=O)N1c2ccccc2CC1C(=O)NCCc1ccccc1Cl (stereo not drawn) | . | . | -0.4% | . | .
CC(C)(C)C(=O)Nc1ccc(-c2nc3ccccc3s2)cc1 | . | . | -0.7% | . | .
CCCC(C(=O)NCc1ccco1)N(C(=O)CNS(=O)(=O)c1ccccc1)c1ccccc1OC (stereo not drawn) | 25.1µM* | -7.8% | 6.6% | -3.1% | ?
c1ccc([C@H](CCN2CCCC2)c2ccccn2)cc1 | -6.3%[11.4 µM] | -1.9%[7.6 µM] | 0.2%[11.4 µM] | -4.1%[11 µM] | -4.4%[11.4 µM]
CCOC(=O)CSc1nc2c(sc3ccccc32)c(=O)n1CCCN1CCOCC1 | 12.6µM* | ? | -0.9% | -6.0% | ?
Cc1ccc2c(CC(=O)NCc3ccco3)coc2c1C | 22.7% | -5.9% | 0.7% | -1.1% | 20µM*
Cc1cc2oc(=O)cc(CN3CCN(Cc4ccccc4)CC3)c2cc1Cl | 28.8% | 5.2% | -0.7% | -0.3% | 18.0%
SMILES | HEK293 cAMP cs | CRE Fsk mod | IkB signaling | Hsp90 Hop PPI | TSHR agonist
COC(=O)c1ccccc1NC(=O)COC(=O)c1ccco1 | 17.5% | 5.9% | 0.6% | -4.0% | 8.5%
CC1Cc2ccccc2N1C(=O)c1cc2c(=O)n3ccccc3nc2n1C (stereo not drawn) | -1.5% | 6.31µM* | -1.2% | 1.9% | 2.9%
Cc1nc(SCCO)c2oc3ccccc3c2n1 | 3.7% | 12.6µM* | -3.8% | -1.9% | -11.1%
Oc1c(CN2CCN(c3ccccc3)CC2)cc(Br)c2cccnc12 | -0.3%[11.4 µM] | -2.9%[7.6 µM] | 8.7%[11.4 µM] | -13.9%[11 µM] | -9.7%[11.4 µM]
COCCn1c(=O)c(-c2cccs2)nc2cnc(OCc3ccccc3)nc21 | 12.9% | 2.51µM* | -0.5%[11.4 µM] | -2.1% | -3.1%
COC(=O)[C@@]1(Cc2ccc(OC)cc2)[C@H]2c3cc(C(=O)N4CCCC4)n(CCN4CCOCC4)c3C[C@H]2CN1C(=O)c1ccccc1 | 20µM* | -7.5% | . | -3.2% | ?
CCNC(=O)C1CC(=O)N(Cc2ccc3c(c2)OCO3)C(=Nc2ccc(OCC)cc2)S1 (stereo not drawn) | 8.3% | -8.3% | 1.3% | 0.0% | 31.6µM*
CC(=O)Nc1ccc(SCC(=O)N(CCC#N)c2ccc(C)cc2)cc1 | 0.0% | 3.3% | 0.2% | 0.9% | 8.8%
COc1ccc(N(CC(=O)Nc2cccc(OC)c2)S(=O)(=O)c2c(C)nn(C)c2C)cc1 | 12.6% | -12.2% | 2.4% | -0.3% | 21.6%
CCNc1ncc2nc(-c3cn(C)c4ccccc34)c(=O)n(Cc3cccc(OC)c3)c2n1 | -17.7% | ? | 2.3%[11.4 µM] | ? | -2.6%
CCOC(=O)Cn1nnnc1C(CC)N(Cc1cc2ccc(C)cc2[nH]c1=O)C1CCCC1 (stereo not drawn) | 15.8µM* | ? | -0.3% | -3.5% | ?
CCOC(=O)c1oc2ccc(Br)cc2c1NC(=O)CN1CCN(C)CC1 | 17.8% | 0.02µM* | -2.1% | -6.1% | 13.1%
O=C(NC1CCCC1)C(c1cccs1)N(CC1CCCO1)C(=O)Cc1cccs1 (stereo not drawn) | 0.316µM* | ? | 2.2% | -1.2% | ?
COc1ccc(C2=CC(c3c(C)nn(-c4ccccc4)c3Cl)n3nnnc3N2)cc1OC (stereo not drawn) | 18.1% | 2.51µM* | 5.0% | 1.8% | ?
O=C(Nc1ccccc1N1CCN(c2ccc(F)cc2)CC1)C1CCCCC1 | 3.16µM* | 5.4% | ? | -2.1% | ?
CC(Sc1ncc(C#N)c(N)n1)C(=O)Nc1ccccc1 (stereo not drawn) | 31.6µM* | ? | 8.3% | -4.4% | ?
Cc1cccc(-c2nnc(NC(=O)c3ccc(Cl)cc3)o2)c1 | 8.6% | -3.1% | 7.94µM* | 3.5% | 10.6%[11.4 µM]
COc1cc(NC(=O)CSCc2cnn(-c3ccccc3)c2-n2cccc2)cc(OC)c1 | 11.2% | 20.3% | ? | -2.9% | 22.6%
CCn1c(=O)c2c(nc3n2CC(C)CN3CCc2ccccc2)n(C)c1=O (stereo not drawn) | -3.3% | 6.31µM* | -2.0% | -4.0% | -1.1%
COc1ccc(Br)cc1CNC(=O)Cn1c(=O)c2cccn2c2ccc(F)cc21 | . | . | 1.0% | . | .
Fc1ccc(-n2c(Cc3ccccc3)nnc2SCc2nc(-c3cccs3)no2)cc1 | 25.1µM* | ? | -3.3% | -1.7% | ?
Cc1nc(Nc2ccncc2)c2oc3ccccc3c2n1 | 9.8% | 13.4% | ? | -2.7% | -3.2%
COc1ccc(S(=O)(=O)N2CCC(C(=O)N3CCc4ccccc4C3)CC2)cc1 | 31.6µM* | 1.3% | 2.1% | -2.9% | ?
COc1ccc(N(CC(=O)Nc2cc(C)on2)S(=O)(=O)c2cc(C)ccc2C)cc1 | 26.9% | -20.0% | 8.6% | -2.3% | 25.1µM*

High-throughput results as filed in PubChem BioAssay.
